Inhibition data for 94 compounds are collected here from PubChem BioAssay AID2216 (Broad Institute, 2009).

SMILES strings stand for the structures. Out of some 300,000 compounds screened, about 3,300 (1.1%) were called active. About 6% were inconclusive and are not listed. The full list was thinned out, with actives kept by preference. Unmarked numbers belong to inactive results.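 The calls were made as follows: active = more than half of the replicate wells show a fall in the fluorescence ratio signal beyond about 16% (limit read from the data, passing the limit was not always enough); inconclusive = exactly half of the replicate wells pass the set limit; inactive = fewer than half of replicates pass the limit.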

The subject of this experiment is Ran GTPase (GTP-bound) - importin-beta complex. Kind of experiment: disruptors of Ran-importin-beta complex formation – biochemical, FRET, CFP-Ran, YFP-importin-beta, homogeneous, primary screen (AID 2216).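 Also: 0% = DMSO wells and 100% = Ran loaded with GDP instead of GTP.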 The conditions noted are these: cell-free CFP-Ran/YFP-importin-beta FRET ratio; active compounds read high; concentration not given here.
One may read the inhibition as the relative decrease from the control value, in per cent. As for `CCN1C(=O)[C@H]2[C@@H](c3ccc(SC4CCCCC4)c(OC)c3)N[C@@](Cc3ccccc3)(C(=O)OC)[C@H]2C1=O`, the inhibition is -1.26%.
With `O=C(COC(=O)c1ccc([N+](=O)[O-])cc1Cl)NC(=O)c1ccccc1` the figure was -13.9%; with `Cc1cc(NC(=O)COc2ccc(Cl)cc2Cl)n(CCC#N)n1`, 0.324%; with `Cc1ccc2nc(NC(=O)CSc3nc(=O)n(CCCN(C)C)c4c3CCC4)sc2c1`, 1.53%.
On to `CS(=O)(=O)N(CC(O)Cn1c2ccccc2c2ccccc21)c1cccc2ccccc12` (centres undefined), for which the inhibition is 2.16%.
Turning to `Cc1nc(Nc2ccc(S(=O)(=O)N3CCCC3)cc2)c2nnn(Cc3ccccc3)c2n1`, the inhibition was 5.61%.
Consider `O=C(CCCN=C1NS(=O)(=O)c2ccccc21)OCC(=O)c1ccc(F)c(F)c1`, for which the inhibition was 3.32%.
In the case of `Cc1cc(C)c(S(=O)(=O)N2CCCC2CNC(=O)c2ccc3c(c2)OCO3)c(C)c1` (centres undefined) it was 4.9%.
In the case of `Fc1ccccc1COc1cccc2cccnc12` it was 1.44%.
For the compound `Cc1ccc(Nc2c3c(nc4ccccc24)CCC3)cc1`, the inhibition is 2.17%.
With `CCCCc1ccc(NC(=S)NCCCN2CCOCC2)cc1` the figure was 1.19%.
In the case of `CCOc1ccc(-c2cc(C(=O)N/N=C/c3ccc(O)cc3)c3ccccc3n2)cc1` it was 2.59%; in that of `Cc1cccn2c(=O)c3cc(C(=O)NCC4CCCO4)c(=N)n(Cc4ccc(F)cc4)c3nc12` (centres undefined), 188% (active).
In the case of `Cc1ccccc1N/N=C/c1ccc(N2CCOCC2)cc1` it was 1.62%; in that of `COC(=O)C1=C(C)N(c2ccc(Br)cc2)C(=O)/C1=C\c1ccco1`, 5.89%.
As to `CCOc1ccc2nc(NCCNS(=O)(=O)c3ccccc3)c(C#N)cc2c1`, the inhibition is 127% (active).
As to `Cc1cccn2c(=O)c(/C=C(\C#N)S(=O)(=O)c3ccc(Cl)cc3)c(N3CCC(C(N)=O)CC3)nc12`, the inhibition is 16.6% (active).
In the case of `CC1Cc2cc(/C(O)=C3\C(=O)C(=O)N(CCN4CCOCC4)C3c3ccccc3F)ccc2O1` (centres undefined) it was 1.9%.
In the case of `[O-][n+]1ccc(OCc2ccccc2)cc1` it was -2.54%.
For `Cc1ccnc(NC(=O)CNC(=O)c2ccccc2)c1`, the inhibition was 5.13%.
With `COc1ccc(C2C(C#N)=C(N)N(c3ncn[nH]3)C3=C2C(=O)CCC3)cc1` (centres undefined) the figure was 2.61%.
In the case of `CCN(CCCNC(=O)CCn1c(=O)[nH]c2ccsc2c1=O)c1ccccc1` it was 8.57%.
In the case of `COc1ccc(CNC(=O)C2CCCC2)cc1` it was -1.07%.
As to `CC(=O)Nc1cc2ccc(OC(C)=O)cc2oc1=O`, the inhibition was 33.6% (active).
In the case of `COc1ccc2c(c1)CCc1cn3ncc(C#N)c3nc1-2` it was 10.6%; in that of `CCCn1nc(NS(=O)(=O)c2ccccc2)c2cc3cc(C)ccc3nc21`, -1.51%.
Regarding `COc1ccc(NC(=O)CN(C)C(=O)c2cc(-c3ccc(C)o3)nc3ccccc23)cc1`, the inhibition is 3.47%.
Consider `COc1cccc(NC(C)=[N+](C)CCNS(=O)(=O)c2ccc(Cl)cc2)c1`, for which the inhibition is -6.06%.
With `CSc1nc(C)cc(SC(C(C)=O)C(=O)Nc2ccccc2)n1` (centres undefined) the figure was -3.65%.
For the compound `Cc1ccc(-n2c(SCC(=O)N3CCC(C(=O)O)CC3)nc3ccccc3c2=O)cc1C`, the inhibition is -0.912%.
As to `CCCCCOc1ccc(CSC2=NCCN2)cc1[N+](=O)[O-]`, the inhibition was -3.18%.
With `COc1ccc(/C=C(\C#N)c2c[nH]c3ccccc23)cc1` the figure was 17.3% (active); with `CC(=O)c1c(C)[nH]c(C(=O)COC(=O)CCOc2ccc(C)cc2)c1C`, 6.12%; with `COc1cc2c(cc1O)[C@H](Cc1ccc(Oc3cc(C[C@@H]4NCCc5cc(OC)c(O)cc54)ccc3O)cc1)NCC2`, -9.25%.
In the case of `CCCN(CCC)CCNC(=O)c1cc2c(C)nc3ccccc3c2o1` it was 0.401%.
In the case of `CCc1nnc(NS(=O)(=O)c2ccc(NC(=O)c3cccc(OC(F)(F)C(F)F)c3)cc2)s1` it was -0.123%; in that of `COc1cc2c(cc1OC)CN(CC(=O)Nc1ccc(F)cc1)CC2`, 16.9% (active); in that of `CCOc1ccc(CCNC(=O)COC(=O)C2CCN(c3ccc(C(F)(F)F)cn3)CC2)cc1OCC`, 0.153%.
Regarding `COc1ccc(CNC(=O)COC(=O)CCS(=O)(=O)c2ccc(C)cc2)cc1OC`, the inhibition was 2.29%.
In the case of `O=C(Nc1cc2c3c(c1)CC(=O)N3CCC2)c1ccccc1F`, the inhibition was 0.312%.
With `CCCN1CC=C2C(C#N)=C(N)C(C#N)(C#N)C(c3cc(OC)ccc3OC)C2C1` (centres undefined) the figure was 36.6% (active).
In the case of `CCN(CC)c1ccc(NC(=O)c2ccc(=O)[nH]c2)cc1S(=O)(=O)Nc1ccc(OC)cc1` it was -0.956%.
In the case of `COCCNc1ncnc2c1nc1n2CCCC1`, the inhibition is -7.47%.
In the case of `CCCCCCCCCCCCN1[C@@H](CC(C)=O)c2cc(F)cc(F)c2S1(=O)=O` it was -0.304%.
In the case of `C/C(=N\N)c1c(-c2ccccc2)c2cc(Br)ccc2[nH]c1=O` it was 21.4% (active).
In the case of `CCc1cccc(NC(=O)COC(=O)C2CCN(c3ccc(C(F)(F)F)cn3)CC2)c1` it was -2.11%; in that of `COC(=O)c1cc(OC)c(OC)cc1NC(=O)CSc1ccc(C)cc1`, -0.733%; in that of `Cn1c2ccccc2c(=O)c2c(O)cccc21`, 19.5% (active).
`CC(=O)N1CCc2c(sc(NC(=O)CCS(=O)(=O)c3ccc(C)cc3)c2C(N)=O)C1`: the inhibition was 32.8% (active).
For the compound `Oc1ccc(CN2CCN(c3ncccn3)CC2)cc1`, the inhibition was -6.09%.
In the case of `Cc1ccc(NC(=O)CSCC(=O)Nc2sccc2C#N)cc1` it was -2.13%; in that of `O=C(COc1cccc2c1CCNC2=O)NC1CCCCC1`, -2.21%; in that of `Cc1ccc(C(=O)CN2C(=O)NC3(CCc4ccccc43)C2=O)c(C)c1` (centres undefined), -0.128%.
As to `COc1ccc(C2/C(=C(/O)c3ccc(OC(C)C)cc3)C(=O)C(=O)N2CCCN2CCOCC2)cc1` (centres undefined), the inhibition is -1.52%.
In the case of `CCn1c2ccccc2c2cc(NC(=O)COC(=O)c3ccccc3Br)ccc21` it was -2.01%; in that of `COC(=O)c1ccc(C(=O)OC)c(NC(=S)N2CCCCC2)c1`, 55.3% (active).
In the case of `Cc1ccc(-n2c(=O)c(C#N)cc3c(=O)n4ccccc4nc32)cc1C` it was 28% (active); in that of `COC(C/C=C/C(=O)[C@@H](C)OCc1ccccc1)OC`, -3.23%; in that of `Cc1ccc(S(=O)(=O)CC(=O)Nc2sc(C)c(C)c2C(N)=O)cc1`, 1.11%.
In the case of `Cc1cccc(N2CCN(C(=O)CCS(=O)(=O)c3ccc4c(c3)NC(=O)C(C)S4)CC2)c1C` (centres undefined) it was 1.94%.
`Cc1cccn2c(=O)c3cc(C(=O)NC4CCCCC4)sc3nc12`: the inhibition is 2%.
In the case of `O=C(Cc1ccc(S(=O)(=O)N2CCOCC2)s1)NCCOc1ccccc1F` it was 0.747%.
As for `CCN1C(=O)/C(=c2\s/c(=C3\Sc4ccccc4N3C)c(=O)n2C)N(C)C1=S`, the inhibition was 1.12%.
Consider `Cc1cc(C)c(C)c(S(=O)(=O)N2CCN(C(=O)c3ccc4c(=O)n5c(nc4c3)CCC5)CC2)c1C`, for which the inhibition is 0.31%.
`CCOc1cc(C(=O)Nc2ccc(S(=O)(=O)Nc3cnc4ccccc4n3)cc2)cc(OCC)c1OCC`: the inhibition was 7.91%.
Consider `CCCc1cc(=O)oc2c(C)c(OCC(=O)NCc3ccccn3)ccc12`, for which the inhibition was 0.0468%.
In the case of `CCOc1ccc(NC(=O)COc2ccc(C(=O)N3CCC(C(N)=O)CC3)cc2OC)cc1` it was 1.65%.
With `Cc1cc(O)cc(O)c1C(=O)Cc1cnn(-c2ccccc2)c1` the figure was 0.165%; with `O=S(=O)(NC1CCCCC1N1CCC(O)CC1)c1ccc(Cl)cc1` (centres undefined), 74.6% (active).
With `COc1ccc2c(c1)C(=O)Nc1cc(Cl)ccc1N2` the figure was 1.28%; with `Cc1ccc2nc3c(cc(C(=O)NCCc4ccccc4)c(=N)n3CC3CCCO3)c(=O)n2c1` (centres undefined), 182% (active); with `Cc1cc(C)cc(NS(=O)(=O)c2ccc(Oc3ncc(C(F)(F)F)cc3Cl)cc2)c1`, 1.58%.
For the compound `COc1cc(SC)ccc1C(=O)Nc1cc(C)ccn1`, the inhibition is -5.84%.
Take `O=C(CCC1CCCN(C(=O)c2ccc(F)c(F)c2)C1)N1CCN(c2ccccn2)CC1` (centres undefined): the inhibition is 2.85%.
With `O=C1C(=O)N(CCN2CCOCC2)C(c2ccccn2)/C1=C(/O)c1ccc(Cl)cc1` (centres undefined) the figure was 20.4% (active).
Consider `CCN(CC)CCN1C(=O)C(=O)/C(=C(/O)c2ccccc2)C1c1ccccc1F` (centres undefined), for which the inhibition was -0.379%.
In the case of `CCN(CC)CCn1c(N)c(S(=O)(=O)c2ccccc2)c2nc3ccccc3nc21` it was 0.032%; in that of `COC(=O)C1=CN(C)C=C(C(=O)OC)C1c1ccc(Cl)cc1Cl`, 2.63%.
Take `c1ccc(C[C@H]2CNCCN2CCC23CC4CC(CC(C4)C2)C3)cc1`: the inhibition is 3.71%.
Consider `CC(=O)c1cc(C#N)c(N2CC(C)OC(C)C2)nc1C` (centres undefined), for which the inhibition is 25.3% (active).
Consider `O=C(NNC(=O)c1cc(-c2ccccc2Cl)nc2ccccc12)c1csc(N2CCOCC2)n1`, for which the inhibition was 1.15%.
With `CCOC(=O)C1(Cc2ccccc2C)CCCN(C(=O)c2ccc(COC)o2)C1` (centres undefined) the figure was -3.09%.
In the case of `CCOc1ccc(C2C3=C(CCCC3=O)N(CC(=O)O)C3=C2C(=O)CCC3)cc1` it was 63.4% (active); in that of `CCC(CC)c1nnc(NC(=O)C2=COCCO2)s1`, -0.607%.
In the case of `CCn1nc(NC(=O)c2ccco2)c2cc3ccc(C)cc3nc21` it was 23.1% (active); in that of `O=C(CSc1n[nH]c(-c2cccs2)n1)N1CCCCC1`, -0.392%.
For the compound `O=c1[nH]snc1-c1c(Cl)cccc1Cl`, the inhibition is 2.52%.
On to `CC(=O)Nc1ccc(/C=C/C(=O)c2ccccc2)cc1`, for which the inhibition is -0.329%.
In the case of `COc1ccc(C2CC(c3cccs3)=NN2c2ccccc2)cc1` (centres undefined) it was 2.04%.
Turning to `O=C(NCCS(=O)(=O)NCc1ccc(Cl)cc1)c1ccccc1`, the inhibition was 5.39%.
With `CC1CC(=O)N(CC(=O)Nc2cccc(Cl)c2)c2ccccc2S1(=O)=O` (centres undefined) the figure was 18.5% (active); with `CS(=O)(=O)c1ccc(Cl)c(NC(=O)COC(=O)c2ncc(Cl)c(Cl)c2Cl)c1`, -0.161%.
Regarding `Cc1ccc(Cn2c(=N)c(S(=O)(=O)c3ccc(C)cc3)cc3c(=O)n4ccccc4nc32)cc1`, the inhibition was 1.91%.
With `CCN1N=C(c2ccccc2)CCC1=O` the figure was 2.2%.
